From PubChem BioAssay (NCI)
Values joined by “and” are separate entries in the source; they are usually repeats but may differ in a detail not shown here. Identical values can stand only once. The panel holds about 83,000 compounds, 20% with a hit somewhere; the sample as a whole holds those more often.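 Activity criterion: percent growth below 10, measured after cells in 96-well plates were exposed to a single compound concentration for 48 hours.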 Active and inactive are the calls of the source.

System: HOP-62 NSCLC
Test: NCI-60 one-dose screen, 48 h (100 = growth as untreated, 0 = no growth, -100 = all killed)
Conditions: 0.25 µM
Description: Growth inhibition of the HOP-62 human Non-Small Cell Lung tumor cell line is measured as a screen for anti-cancer activity. Cells are grown in 96 well plates and exposed to the test compound for 48 hours. Compounds are tested at a single concentration, which is 10^-5 M for most compounds. The reported endpoint is percent growth (GI% or GIPRCNT), where numbers from 0 - 100% represent growth inhibition, and numbers from -100% - 0 represent cell death. For example, a value of 40 represents 60% growth inhibition. A value of 0 means no net growth occurred over the course of the experiment. A value of -40 indicates 40% of cells at the beginning of the experiment died by the end of the experiment. A value of -100 means all cells are dead at the end of the experiment.
NCI-60 Human Tumor Cell Lines Screen was performed using the standard one-dose NCI protocol, which is described in more detail at https://dtp.cancer.gov/discovery_development/nci-60/default.htm.
Compounds with GIPRCNT values below 10 were considered active. Activity score was based on GIPRCNT using the following formula: […]
Score is 0 for GIPRCNT values of 100 or above, 50 for GIPRCNT values of 0, and 100 for GIPRCNT values of -100.

SMILES | growth
CCCCCCCCCCCCCCCc1ccc(Cl)c(O)c1Cl (tested in a mixture with another compound) | 19% (inactive)

Same assay, conditions: 10 µM

SMILES | growth
COc1ccc(Cl)cc1C(=O)NCCc1ccc(S(=O)(=O)NC(=O)NC2CCCCC2)cc1 | 88.3% (inactive)
CCCCCCCCCCCCCCCc1ccc(Cl)c(O)c1Cl (tested in a mixture with another compound) | 97.5% (inactive)
CC#C[C@]1(O)CC[C@H]2[C@@H]3CCC4=CC(=O)CCC4=C3[C@@H](c3ccc4c(c3)OCO4)C[C@@]21C | 81.3% (inactive)

Same assay, conditions: 10 µM unless noted

SMILES | growth
CN1CCN(c2ccc3nc(-c4c(N)c5c(F)cccc5[nH]c4=O)[nH]c3c2)CC1 | 23.4% (inactive) and 24.6% (inactive)
CNc1ccc2nc3ccc(=[N+](C)C)cc-3sc2c1 | 7.64% (active) and 7.54% (active)
O=S1(=O)CC(Br)C(Br)C1 (stereo not given) | 104% (inactive) and 116% (inactive)
Nc1ccc2ccc(N)cc2c1 | 86% (inactive)
CN(C)c1ccc(C(Cc2ccc3ccccc3n2)Cc2ccc3ccccc3n2)cc1 | 70.9% (inactive) and 84.4% (inactive)
COc1ccc(NC(=S)Nc2ccccn2)cc1 | 97.9% (inactive)
CC12CCC(CC1)C(C)(C)O2 | 110% (inactive)
CCCCOc1cc(C(=O)NCCN(CC)CC)c2ccccc2n1 | 99.4% (inactive) and 102% (inactive)
NCCSC(C[N+](=O)[O-])c1ccccc1Cl (stereo not given) | 106% (inactive)
CNC(=O)c1cccc(-c2ccc3c(N4CCOC[C@@H]4C)nc(N4CCOC[C@@H]4C)nc3n2)c1 | -3.27% (active) and -14.6% (active)
O=C(O)CN(CCN(CC(=O)O)CC(=O)O)CCN(CC(=O)O)CC(=O)O | -75.5% (active) and 97.4% (inactive) and 99.5% (inactive)
Cn1cnc([N+](=O)[O-])c1Sc1ncnc2nc[nH]c12 | 37.2% (inactive) and 20.8% (inactive)
O=[N+]([O-])c1ccc(N/N=C\c2cc(Br)ccc2O)nc1 | 12.2% (inactive) and 34.9% (inactive)
NC(=O)c1ccccc1OCC(O)CO (stereo not given) | 101% (inactive)
COc1ccc(-c2ncnc3c2ncn3C/C=C/CCl)cc1 | 98.7% (inactive) and 95.9% (inactive)
CC1=C(/C=C/C(C)=C/C=C/C(C)=C/C(=O)O)C(C)(C)CCC1 | 73% (inactive) and 75.4% (inactive)
CCN(CC)CCNc1ccc(C)c2sc3ccccc3c(=O)c12 (tested in a mixture with another compound) | 51.4% (inactive) and 51.3% (inactive)

SMILES | growth
Cn1cc(-c2cc3c(Nc4ccc(CC(=O)Nc5cc(C(C)(C)C)on5)cc4)ncnc3[nH]2)cn1 | -11.3% (active) and -15.3% (active)
COc1ccccc1/C=N\N=C(N/N=C/c1ccccc1OC)N/N=C/c1ccccc1OC | 74.8% (inactive) and 26.9% (inactive)
Cc1cc(O)c(C(C)C)cc1N | 90% (inactive) and 109% (inactive)
O=C1C2=C(C(=O)c3ccccc31)C(O)(S(=O)(=O)O)C(O)(S(=O)(=O)O)C1N=CC=CC21 (stereo not given) | 42.1% (inactive) and 41.9% (inactive)
CN(C)CCC(=O)c1ccc(Cl)cc1 | 112% (inactive) and 115% (inactive)
CC(C)(C)c1ccc(O)c(CNC2CCCCC2)c1 | 119% (inactive) and 88.9% (inactive)
CCc1c(CC(=O)O)c2cc(C)ccc2n1Cc1ccc(Cl)cc1 | 94.7% (inactive) and 70.2% (inactive)
O=[N+]([O-])c1ccc(/C=N\NC(=S)Nc2ccc(F)cc2)cc1 | 105% (inactive) and 94.6% (inactive)
CN1CCN(Cc2occc(=O)c2O)CCN(C)CCN(Cc2occc(=O)c2O)CC1 | 97.1% (inactive) and 58.9% (inactive)
O=C(O)CSCc1nc2ccccc2[nH]1 | 120% (inactive)
O=[N+]([O-])c1ccc2nc3c4ccccc4c4ccccc4c3nc2c1 | 90% (inactive)
COc1cc(/C=N/Nc2nc3c([nH]2)c(=O)n(C)c(=O)n3C)ccc1O | 105% (inactive) and 102% (inactive)
Oc1ccc(/C=C/c2ccccc2)cc1 | 109% (inactive) and 87.9% (inactive)
N#CC(C#N)=C/C=C/c1cccc([N+](=O)[O-])c1 | -4.35% (active) and -23.7% (active)
CCN(CC)CCC(CNc1ccnc2cc(Cl)ccc12)c1ccc(OC)cc1 (stereo not given) | 83.4% (inactive) and 77.7% (inactive)
O=[N+]([O-])c1ccccc1N(S(=O)(=O)c1ccccc1)S(=O)(=O)c1ccccc1 | 118% (inactive) and 119% (inactive)
O=C=NC(c1ccccc1)(c1ccccc1)c1ccccc1 | 143% (inactive)

Same assay, conditions: 100 µM

SMILES | growth
COc1ccc(Cl)cc1C(=O)NCCc1ccc(S(=O)(=O)NC(=O)NC2CCCCC2)cc1 | 69.1% (inactive)
CC#C[C@]1(O)CC[C@H]2[C@@H]3CCC4=CC(=O)CCC4=C3[C@@H](c3ccc4c(c3)OCO4)C[C@@]21C | -15.3% (active)
